The sample as a whole holds a higher share of hits than the screen did.
LmPK inhibitor = qHTS Assay for Inhibitors of Leishmania Mexicana Pyruvate Kinase (LmPK); Q27686; purified LmPK, Kinase-Glo ATP luminescence, 1 h; Potency, µM (top dose mostly 57.5 µM), without a hit: at the top dose activity change, negative = inhibition, usual class: inhibitors; 290,000 compounds, 0.37% hits; active means well fitted curve in the direction sought with a large enough effect; inconclusive means small, poorly fitted or top-dose-only effect, or another doubt; inactive means no such curve, though single readings can be large; an effect the other way counts as inactive or inconclusive; further: potency means the concentration at half of the fitted maximal effect; on the % scale 0 is the no-effect control and ±100 the full control effect
Target sequence (Q27686 whole entry, looked up): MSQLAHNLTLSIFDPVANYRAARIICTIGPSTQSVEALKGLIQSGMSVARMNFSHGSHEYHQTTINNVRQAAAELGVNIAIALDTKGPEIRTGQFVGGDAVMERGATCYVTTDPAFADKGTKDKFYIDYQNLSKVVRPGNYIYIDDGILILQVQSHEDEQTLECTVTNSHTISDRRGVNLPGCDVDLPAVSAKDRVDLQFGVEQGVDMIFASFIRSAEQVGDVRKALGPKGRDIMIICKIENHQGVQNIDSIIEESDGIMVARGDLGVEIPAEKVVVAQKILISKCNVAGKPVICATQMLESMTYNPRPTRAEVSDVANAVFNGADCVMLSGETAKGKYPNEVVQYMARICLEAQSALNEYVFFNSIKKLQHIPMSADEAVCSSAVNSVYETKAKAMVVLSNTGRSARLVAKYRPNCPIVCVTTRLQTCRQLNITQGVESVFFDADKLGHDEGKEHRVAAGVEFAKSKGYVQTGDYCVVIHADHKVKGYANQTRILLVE
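0.1 nM LmPK, 0.5 mM PEP, 0.1 mM ADP; 50 mM imidazole pH 7.2, 7 mM MgCl2, 50 mM KCl; 1 h RT. Kinase-Glo luminescence readout, normalized to no-enzyme (full inhibition) and uninhibited wells.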
Cycloheximide cs = Cycloheximide Counterscreen for Small Molecule Inhibitors of Shiga Toxin | cell reporter, cycloheximide protein synthesis inhibition counterscreen | max response, % | 300,000 compounds, 12% hits | AID 2314, 2010; in the data active means max response mostly above about 13%, no sharp cut-off; inactive means mostly below about 14%; further: read at 38.3 µM for the half of the compounds with a filed dose; 0% is about no effect
NS1 inh = qHTS Assay for Inhibitors of Influenza NS1 Protein Function. Potency, µM (doses to about 46.1 µM), without a hit: top-dose activity, positive = more growth. 270,000 compounds, 0.4% hits. AID 2326, 2010; further: potency means the concentration at half of the fitted maximal effect; actives are rising curves; nearly all actives have a fitted effect of over 50% in size
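A cell-based growth assay was used: compounds that relieve NS1-induced slow growth of budding yeast raise OD600. Assay medium was yeast nitrogen base with ammonium sulphate and -URA supplement, pH 6.0, with 2% galactose.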
Shiga inhibitor = A qHTS for Small Molecule Inhibitors of Shiga Toxin; 290,000 compounds, 9.2% hits; Vero cells, Shiga toxin protein synthesis inhibition reporter; inhibition, % at 38.7 µM; AID 2315, 2010; in the data active means inhibition mostly above about 28%, no sharp cut-off; inactive means mostly below about 43%; further: 0% is about no effect
SARS PLpro yeast = qHTS of Yeast-based Assay for SARS-CoV PLP; Potency, µM (top dose mostly 32.9 µM), for inactives: at the top dose activity, positive = growth rescue, usual class: activators; S. cerevisiae expressing SARS-CoV PLpro, growth rescue; AID 485353, 2010; 330,000 compounds, 0.19% hits; further: potency means the concentration at half of the fitted maximal effect; 0% is about no effect; nearly all actives have a fitted effect of over 55% in size
TbPYK inhibitor = qHTS of Trypanosoma Brucei Inhibitors; 410,000 compounds, 0.12% hits; pyruvate kinase (Trypanosoma brucei), Q57TT1; Potency, µM (doses to about 76.8 µM), for inactives: at the highest dose activity, negative = inhibition, usual class: inhibitors; AID 624173, 2012; TbPYK enzyme, Kinase-Glo Plus ATP luminescence, 45 min; active means well fitted curve in the direction sought with a large enough effect; inconclusive means small, poorly fitted or top-dose-only effect, or another doubt; inactive means no such curve, though single readings can be large; an effect the other way counts as inactive or inconclusive; further: potency means the concentration at half of the fitted maximal effect; on the % scale 0 is the no-effect control and ±100 the full control effect; nearly all actives have a fitted effect of over 50% in size
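TbPYK + substrate in 50 mM TEA pH 7.2, 100 mM KCl, 10 mM MgCl2, 0.05% BSA, 0.01% Tween-20; cpd pinned; ADP 130 uM final; 45 min RT; Kinase-Glo Plus 10 min; luminescence endpoint.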
* = called active by the depositor; ? = inconclusive; . = not tested or not shown; + = active, no number. Unless noted, the call rests on the fitted dose curve.

SMILES | LmPK inhibitor | Cycloheximide cs | NS1 inh | Shiga inhibitor | SARS PLpro yeast | TbPYK inhibitor
O=C(CCS(=O)(=O)c1ccccc1)OCc1ccc([N+](=O)[O-])cc1 | -10% | 3 | 0% | -23 | -7% | 1%
COc1cc(SC)ccc1C(=O)N(C)CC(=O)Nc1cccc2ccccc12 | . | . | . | . | 16% | -1%
CC(C)c1ccc(-n2cnn(-c3ncccc3[N+](=O)[O-])c2=O)cc1 | -13% | 34* | -4% | 77* | -2% | -5%
C/C(=N\NC(=O)c1ccc(F)cc1)c1ccccn1 | -16% | 62* | -60% | 97* | -4% | 0%
CC(C)Oc1ccc(C(=O)Nc2ccc(N3CCN(C(=O)c4ccco4)CC3)cc2)cc1 | 3% | -3 | 12% | -10 | 2% | -1%
O=c1[nH]c2cc(Cl)ccc2c(O)c1-c1ccc(Oc2ccccc2)cc1 | . | . | -9% | . | . | .
CCOC(=O)CN1C(=O)S/C(=C/c2ccc(C)o2)C1=O | 2% | 24* | -20% | 46* | -3% | -3%
CCc1nn2c(=O)cc(COC(=O)c3cccc(NC(=O)COc4ccccc4)c3)nc2s1 | . | . | . | . | . | 1%
COc1ccc(OCC(=O)NNC(=O)C(=O)Nc2ccc(C)cc2)cc1 | 10% | 24* | ? | 14 | 0% | -5%
Cc1ccc(OCCOCCOc2cccc3cccnc23)c(Br)c1 | -2% | -1 | -80% | 9 | 2% | 0%
COc1ccc(/C=N/NC(=O)c2ccc(O)cc2O)cc1CSc1ccccn1 | 11% | 40* | ? | 64* | 8% | -13%
CNC(=O)COc1ccc(Nc2nnc(-c3ccc(C)c(S(=O)(=O)NC(C)(C)C)c3)c3ccccc23)cc1 | . | . | . | . | . | 1%
COc1ccc(NC(=O)C2CCN(Cc3cnn(-c4ccccc4)c3-n3cccc3)CC2)cc1OC | 4% | 34* | -2% | 49* | . | -5%
O=C1c2cc(O)cc(O)c2OC[C@@H]1c1ccc(O)c(O)c1 | . | -4 | . | -7 | . | .
COc1cccc(-c2csc(NC(C)=O)n2)c1 | 0% | 47* | -9% | 87* | -4% | -14%
Cc1cccc(Nc2nc3c(s2)CCCC3)c1 | -6% | 68* | 14% | 122* | -24% | -6%
Nc1nc(Nc2ccccc2F)nc(NCc2ccco2)c1[N+](=O)[O-] | 3% | 39* | 7% | 49* | 0% | 0%
O=P(NCc1ccccc1)(OCc1ccccc1)OCc1ccccc1 | . | . | . | . | . | -4%
CCOc1ccc(C)cc1-n1nc2ccccc2n1 | -3% | 20* | -15% | 19 | 1% | 4%
COc1ccc(N2CCN(C(=O)C(CC(C)C)NS(=O)(=O)c3ccc4nc(C)sc4c3)CC2)cc1 (configuration not stated) | . | . | . | . | . | 6%
CC(=O)Nc1ccc2nc(NC(=O)c3ccc([N+](=O)[O-])o3)sc2c1 | -1% | 10 | 3% | 8 | 4% | -9%
O=C(Nc1ccc2c(c1)ncn2-c1ccccc1)c1ccco1 | -9% | 38* | -57% | 45* | -12% | ?
Cc1ccc2c(CNCc3ccc(C)o3)c(C(=O)O)n(Cc3ccc(F)cc3)c2c1 | . | . | . | . | . | -3%
COc1ccc(-c2csc3nc[nH]c(=O)c23)cc1OC | 1% | -8 | 0% | 24 | -3% | -1%
CCOc1ccc(S(=O)(=O)N2CCC(C(=O)N3CCc4ccccc4C3)CC2)cc1 | -10% | -3 | -19% | 16 | -8% | -8%
SMILES | LmPK inhibitor | Cycloheximide cs | NS1 inh | Shiga inhibitor | SARS PLpro yeast | TbPYK inhibitor
CN(C)c1ccc(N=Cc2nc(-c3ccccc3)oc2OC(=O)c2cccc(Cl)c2)cc1 | 0% | 68* | 6% | 71* | -14% | -14%
Cc1ccc(NC(=O)CCNS(=O)(=O)c2cccs2)cc1F | 1% | 26* | -18% | 70* | 0% | 4%
Cc1cccc(-n2c(C)cc(C)c(C#N)c2=O)c1 | -1% | 17* | 3% | 88* | 0% | -4%
O=C(Nc1ccccc1C(F)(F)F)N1CCCCCC1 | -1% | 9.6* | 16% | 35* | 13% | -6%
CN(Cc1ccccc1)C(=O)[C@@H]1CCCN1C(=O)[C@@H]1CCCN1C(=O)c1cccs1 | . | . | . | . | . | 5%
O=C(CSc1ncnc2ccccc12)c1ccco1 | -1% | 25* | 4% | 57 | 0% | -15%
CCCC(=O)Nc1ccc(NC(=O)c2ccco2)c(OC)c1 | -7% | 28* | -1% | + | 0% | -17%
Oc1oc(-c2ccccc2)nc1/C=N/c1nccs1 | -8% | 33* | -7% | + | -22% | -19%
O=C(O)c1ccccc1Oc1ccc(Oc2ccccc2)cc1 | -5% | 7.5* | -69% | 25 | 13% | -1%
CC(=O)Nc1cccc(NC(=O)c2ccco2)c1 | -7% | -2 | 0% | 14 | 0% | .
O=C(Nc1nnc(CC2=CCCCC2)s1)c1cccs1 | -6% | 30* | -27% | 100* | -5% | -4%
COc1ccccc1CNC(=O)C(CC(C)C)NS(=O)(=O)c1ccc2c(c1)oc(=O)n2C (configuration not stated) | 1% | -5 | 4% | -10 | 9% | 2%
O=C(Nc1ccc(Cl)c(Cl)c1)Oc1ccc(NC(=O)c2ccco2)cc1 | 1% | 22* | -176% | 23 | -35% | -3%
COc1ccc(CNC(=S)N/N=C(/C)c2ccccc2)cc1 | 7% | 49* | -7% | 84* | -1% | -2%
Cc1c(C(=O)N/N=C/c2cccnc2)sc(N)c1C#N | -4% | 12* | 2% | 26 | 1% | -7%
O=C(Nc1cc(C(F)(F)F)ccc1Cl)C(Sc1nnc(-c2cccs2)o1)c1ccccc1 (configuration not stated) | 2% | 15* | 15% | 33* | -11% | -20%
O=C(Cn1nc(Cl)nc1Cl)c1ccc(F)cc1 | 0% | 9 | 9% | -7 | -1% | -1%
CCOc1ccc(NC(=NCc2ccc3c(c2)OCO3)SC2CC(=O)N(c3ccc(OCC)cc3)C2=O)cc1 (configuration not stated) | -7% | 63* | 9% | + | ? | 1%
Cn1c(=O)c2c(ncn2CCSS(=O)(=O)O)n(C)c1=O | . | . | 0% | . | . | .
CCN(CC)C(=O)COc1ccc(/C(C)=N/NC(=O)c2ccccc2Br)cc1 | 4% | 27 | . | 22 | 4% | 2%
CN(C(=O)Cn1nnc2ccccc2c1=O)C1CCCCC1 | -7% | 2 | -1% | 16 | 0% | 5%
Cc1ccc(-c2nc(C#N)c(NCCc3ccccn3)o2)cc1 | 5% | 17* | -15% | 36 | -9% | -5%
C/C(=N\Nc1nc(C)cc(-c2ccccc2)n1)c1ccc(O)cc1 | 4% | 21* | -10% | 26* | -5% | 5%
O=P(O)(O)C(O)(Cc1cnc2ccccn12)P(=O)(O)O | . | . | . | . | . | 1%
Cc1cccnc1N1C(=O)c2ccc(C(=O)O)cc2C1=O | 5% | -2 | 1% | -12 | 0% | -4%
O=C(NCc1cccnc1)c1ccc(COc2ccccc2Cl)o1 | 1% | -5 | 6% | -15 | 1% | -3%

Bioassay records: PubChem BioAssay, National Center for Advancing Translational Sciences (NCATS)
